# Laboratory results from PubChem BioAssay AID1508637 (National Center for Advancing Translational Sciences (NCATS), 2021).
# Records with an inconclusive call do not appear. Activity calls are given as the source filed them. Calls come from the whole dose curve; as a rule, active = well fitted inhibition curve with a large enough effect; inconclusive = small, poorly fitted or top-dose-only effect; inactive = flat fitted curve, though single readings scatter. Starred links: 1 amine or outer side, 2 acyl side, 3 side chain; linkers in the order of their positions; H or OH if unused. Non-standard residues stand in square brackets, D forms with d. Residues, ends and D or L forms follow the SMILES beside them. X1 = O=C([C@@H](CC(O)CCl)O[*:1])[*:2]; aIle = CC[C@@H](C)[C@H](N)C(=O)O; NMeV = CN[C@H](C(=O)O)C(C)C; NMeA = CN[C@@H](C)C(=O)O; βAla = NCCC(=O)O
# Assay: qHTS for characterization and localization of zebrafish homologs of the human ABCB1 multidrug transporter: empty vector transfected cells
# Settings: empty vector transfected control cells, CellTiter-Glo luminescence viability, 72 h
# Excerpt: The zebrafish has emerged as a potential model to study the blood-brain barrier (BBB) given its similarities with mammalian systems. However, little information has been available with regard to homologous ATP-binding cassette transporters expressed at the zebrafish BBB. Two transporters that are highly expressed at the human BBB are P-glycoprotein (P-gp, encoded by the ABCB1 gene) and ABCG2 (encoded by the ABCG2 gene). In this study, we focus on characterization of P-gp homologs in the zebrafish, which has two genes that are homologous to human ABCB1 - abcb4 and abcb5. We generated stably-transfected cell lines to determine their substrate specificities. […] Zebrafish abcb4 also colocalized with claudin 5 expression in brain endothelial cells.
# A high-throughput screen was performed as previously described on empty vector transfected cells, P-gp-overexpressing MDR-19 cells and cells transfected with full-length zebrafish abcb4 (ZF Abcb4) or abcb5 (ZF Abcb5). Briefly, cells were plated into 1536-well plates at a density of 500 cells/well in 5 uL media. P-gp substrate compounds (approximately 90) selected from our previous study were then added at varying concentrations using a 1536-head pin tool (Kalypsis, San Diego, CA) and plates were incubated at 37C in 5% CO2 for 72 h. CellTiter-Glo reagent (Promega) was dispensed into the wells, incubated for 5 min and luminescence was read on a ViewLux instrument (Perkin-Elmer).
# Cytotoxic compounds were defined as those that yielded a curve class of -1.1, -1.2, -2.1, -2.2, -2.3, or -2.4, a maximum response of >50% and an AC50 of < 10 uM. All compounds from screening analysis were tested in Vector (empty vector control), MDR-19 (P-gp overexpressing), zebrafish abcb4 (ZF Abcb4) and abcb5 (ZF Abcb5) expression cell lines.
# 1. Tobie D Lee, Olivia W Lee, Kyle R Brimacombe, Lu Chen, Rajarshi Guha, Sabrina Lusvarghi, Bethilehem G Tebase, Carleen Klumpp-Thomas, Robert W Robey, Suresh V Ambudkar, Min Shen, Michael M Gottesman, Matthew D Hall. A High-Throughput Screen of a Library of Therapeutics Identifies Cytotoxic Substrates of P-glycoprotein. […]
row,Structure (SMILES),Potency
1,C[C@@H]1[C@@H](CC(C[C@H]2O[C@@H]3O[C@]4(C)CC[C@@H]5[C@H](C)CC[C@@H]([C@H]2C)[C@@]35OO4)C[S+](=O)([O-])c2ccc(COC(=O)N(C)C)cc2)O[C@@H]2O[C@]3(C)CC[C@H]4[C@H](C)CC[C@@H]1[C@@]24OO3 (stereo partly drawn),264 nM (active)
2,C=CCON=C(C[C@H]1O[C@@H]2O[C@]3(C)CC[C@@H]4[C@H](C)CC[C@@H]([C@H]1C)[C@@]24OO3)[C@H]1O[C@@H]2O[C@]3(C)CC[C@H]4[C@H](C)CC[C@@H]([C@@H]1C)[C@@]24OO3,187 nM (active)
3,CC[C@@H](C)[C@@H]1NC(=O)[C@@H]2CCCN2C(=O)[C@@H](CC(O)CCl)OC(=O)CCNC(=O)[C@H](C)N(C)C(=O)[C@H](C(C)C)N(C)C1=O (stereo partly drawn) (cyclo([NMeA][βAla][X1]P[aIle][NMeV])),1390 nM (active)
